Measurements published in PubChem BioAssay (NCATS).
Inconclusive results are not listed. Where a call stands in place of a potency, no number is given. Activity calls are given as the source filed them. Calls come from the whole dose curve; as a rule, active = well fitted inhibition curve with a large enough effect; inconclusive = small, poorly fitted or top-dose-only effect; inactive = flat fitted curve, though single readings scatter.

System: CRL-7250
Test: qHTS assay to identify novel small-molecules to repurpose for Merkel cell carcinoma treatment (AID 1296009); note: nearly all actives have a fitted effect of over 60% in size
Conditions: MCC and control cell lines, CellTiter-Glo viability, 72 h; series mostly up to 92 µM
In short: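 Cells were treated for 72 hr at 37 degree celsius with compounds in 8- or 11-point dose response. Viability was read by CellTiter-Glo luminescence, normalized to no-cell (cytotoxicity) and DMSO controls.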

| SMILES | Potency | outcome |
| --- | --- | --- |
| C=CC(C)(O)CC/C=C(\C)C1CC=C(C)C(=O)O1 (stereo unspecified) | inactive |  |
| O=C(O[C@H]1[C@@H]2C=CO[C@@H](O[C@@H]3O[C@H](CO)[C@@H](O)[C@H](O)[C@H]3O)[C@@H]2[C@@]2(CO)O[C@@H]12)c1ccc(O)c(O)c1 | inactive |  |
| Cc1nc2ccc(CN(C)c3ccc(C(=O)NC(CCC(=O)O)C(=O)O)s3)cc2c(=O)[nH]1 (stereo unspecified) | inactive |  |
| C[C@@H]1CC[C@]2(C)C(C[C@@H](O)[C@H](O)[C@]23CO3)[C@@]1(C)CCc1ccoc1 (stereo partly specified) | inactive |  |
| CC(C)=C1CC2C(CCC2(C)O)C(C)(O)CC1=O (stereo unspecified) | inactive |  |
| Cc1cccc(NC(=O)CN2CCC(c3ccccn3)CC2)c1 | inactive |  |
| O=C(Nc1ccccc1-c1cn2c(CN3CCNCC3)csc2n1)c1ccc2ccccc2n1 | inactive |  |
| O=C(Nc1ccc2[nH]ncc2c1)C1CCC1 | inactive |  |
| CCCCCCCOc1cc2c(cc1/C(C)=C/c1ccc(C(=O)O)cc1)C(C)(C)CCS2(=O)=O | inactive |  |
| COc1c2c(c(C)c3c1C(=O)OC3)OC1(C)CC(O)C34OC(OC)(CC(OC(C)=O)C3(C)C1C2)OC4(C)C (stereo unspecified) | inactive |  |
| C[C@H](NC(c1cccc(C[P+](=O)O)c1)[C@H](C)O)c1ccc(Cl)c(Cl)c1 (stereo partly specified) | inactive |  |
| NCCCC[C@H](NC(=O)[C@@H]1Cc2ccccc2CN1C(=O)CCC(=O)c1ccccc1)C(=O)NCC(c1ccccc1)c1ccccc1 | inactive |  |
| CCC/C=C/C=C/C1CC(O)C(O)C(=O)C1CO (stereo unspecified) | inactive |  |
| CN1C(=O)c2ccccc2-n2c(nc3ccccc3c2=O)/C1=C/c1ccccc1 | inactive |  |
| CC(C)C1NC(=O)C2CCCN2C1=O (stereo unspecified) | inactive |  |
| CC1(C)CC[C@]2(C(=O)O[C@@H]3O[C@H](CO[C@@H]4O[C@H](CO)[C@@H](O)[C@H](O)[C@H]4O)[C@@H](O)[C@H](O[C@@H]4O[C@H](CO)[C@@H](O)[C@H](O)[C@H]4O)[C@H]3O)CC[C@]3(C)C(=CCC4[C@@]5(C)CC[C@H](O[C@@H]6OC[C@@H](O)[C@H](O)[C@H]6O)[C@@](C)(C(=O)O)C5CC[C@]43C)[C@@H]2C1 (stereo partly specified) |  | inactive [at 9.27 µM] |
| Cc1ncc([N+](=O)[O-])n1CC(O)CN1CCOCC1 (stereo unspecified) | inactive |  |
| CC1(C)CCCC2(C)C1C(O)C=C(CO)C2(O)CO (stereo unspecified) | inactive |  |
| C[C@H](C(=O)NC1CCCC1)N(C(=O)Cn1nnc(-c2ccc3c(c2)OCO3)n1)C1CCCCC1 | inactive |  |
| C=C1CCC2C(C)(C)CCC[C@]2(C)[C@H]1CC/C(C)=C/C(=O)O (stereo partly specified) | inactive |  |
| O=C1COc2nccc(-c3ccccc3F)c2CN1Cc1cc(C(F)(F)F)cc(C(F)(F)F)c1 | inactive |  |
| CC1CC2OCC3(O)CCC(O)C(C14CC(c1ccoc1)OC4=O)C23CO (stereo unspecified) | inactive |  |
| CO[C@@]12CC3[C@@H]([C@@H](O)[C@@H](OC(C)=O)C4[C@](C)(COC(C)=O)CCC[C@]34C)[C@@H](C)C1=CC(=O)O2 (stereo partly specified) | inactive |  |
| COC(=O)C1=COC(OC2OC(CO)C(O)C(O)C2O)C2C1C=CC2(O)CO (stereo unspecified) | inactive |  |
| O=C(/C=C/c1ccccc1)OCC1=CC[C@@H]2C(C(=O)O)=CO[C@@H](O[C@@H]3O[C@H](CO)[C@@H](O)[C@H](O)[C@H]3O)[C@H]12 | inactive |  |
| CC(C)c1cc2c(c(O)c1O[C@@H]1O[C@H](CO)[C@@H](O)[C@H](O)[C@H]1O)CC1(O)CCC(O)C(C)(C)C1CC2 (stereo partly specified) | inactive |  |
